We go through 40 compounds from PubChem BioAssay (NCI).

Molecules are shown by their SMILES. The panel holds about 83,000 compounds, 20% with a hit somewhere; the sample as a whole holds those more often.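 A percent growth of 40 corresponds to 60% growth inhibition; 0 means no net growth; -100 means all cells died. Active threshold: below 10.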 Unmarked numbers belong to inactive results. Calls of active or inactive are those of the source.

For the assay, the system named is HL-60(TB) leukemia. Nature of the assay: NCI-60 one-dose screen, 48 h (100 = growth as untreated, 0 = no growth, -100 = all killed). As to conditions: 10 µM unless noted.
Regarding `Oc1cc(Cl)ccc1Cc1ccc(Cl)cc1O`, the growth was 41.4%. With `Cc1ccc(NC(=O)c2cc(NCc3cc(O)ccc3O)ccc2O)cc1` the figure was 16.1%; with `O=C(N/N=C\c1c(O)ccc2ccccc12)C1CC1`, 1.22% (active); with `O=C(/C=C/c1ccc(Cl)cc1)c1ccc(Nc2nc(NCCO)nc(N3CCOCC3)n2)cc1`, 99%.

For the compound `COc1cc(/C=C2\C(=O)N(CCOc3cc(O)c4c(=O)cc(-c5ccccc5)oc4c3)c3ccccc32)cc(OC)c1O`, the growth is -9.06% (active). `COC(=O)c1cc(O)c2cc3c(cc2c1-c1cc(OC)c(OC)c(OC)c1)OCO3`: the growth is 5.92% (active). As to `CC(=O)/C(=C/c1ccc([N+](=O)[O-])cc1)C(=O)c1ccccc1`, the growth is 41.9%. With `Clc1ccc2c(NCCCNc3nccc(Nc4ccc(Br)cc4)n3)ccnc2c1` the figure was -69.2% (active); with `c1cc(CNC23CC4CC(CC(C4)C2)C3)cc(C[N+](Cc2cccc(CNC34CC5CC(CC(C5)C3)C4)c2)(Cc2cccc(CNC34CC5CC(CC(C5)C3)C4)c2)Cc2cccc(CNC34CC5CC(CC(C5)C3)C4)c2)c1` (stereo not given), -29.5% [42 µM] (active). In the case of `O=C1Cc2cc(O)ccc2O1`, the growth is 100%. For `O=C(Cc1ccc(F)c(Cl)c1)Nc1cc(C2(C(F)(F)F)CC2)nn1CC1CCCCC1`, the growth is 14.8%. As for `O=C(/C=C/c1ccccc1)N(C1CCCCC1)C1CCCCC1`, the growth is 74%. The value for `Nc1cc2c3c(cccc3c1)C(=O)N(CCN1CCCC1)C2=O` was 1.24% (active); that for `C=C1c2c(C)nn(-c3ccc(N)cc3)c2N(C)C23CC1C1(C)c4c(C)nn(-c5ccc(N)cc5)c4N(C)C(C)(CC12)C3` (stereo not given) was 55.7%; that for `CCN(CC)CCOc1ccc(Nc2ncc3cc(-c4c(Cl)cccc4Cl)c(=O)n(CCOC)c3n2)cc1` was -19.2% (active). As to `C=C(CBr)[C@@H]1CC[C@]2(C(=O)O)CC[C@]3(C)[C@H](CC[C@@H]4[C@@]5(C)CCC(=O)C(C)(C)[C@@H]5CC[C@]43C)[C@@H]12`, the growth was 71.7%. On to `O=C(CCl)Nc1ccc(Cc2ccc(NC(=O)CCl)cc2)cc1`, for which the growth was -18.3% (active).

`NS(=O)(=O)c1ccc(C(=O)NN2C(=O)c3ccccc3C2=O)cc1`: the growth is 103%. With `N#Cc1c(NC(=O)c2ccc([N+](=O)[O-])o2)[n+]([O-])c2cc(F)c(F)cc2[n+]1[O-]` the figure was 90.2%.

As for `OCCn1cc(-c2nc(-c3c[nH]c4ncccc34)cs2)c2ccccc21`, the growth was 79.1%.

For `CCCCc1ccc(C(O)(CCN2CC3CCC(CC3)C2)c2ccccc2)cc1` (stereo not given), the growth is 84.5%.

As to `O=c1nc(N2CCOCC2)oc2c(-c3cccc4ccccc34)cccc12`, the growth was 93.6%. In the case of `CS(=O)(=O)c1ccc(-c2nc3cc(Cl)ccc3n2CC(=O)N/N=C/c2ccc(Cl)cc2)cc1`, the growth was 25.3%. The value for `CCCCN1CCN(c2ccc3nc(-c4ccc5nc(-c6ccc(OCC)c(OCC)c6)[nH]c5c4)[nH]c3c2)CC1` was 3.99% (active). With `Clc1ccc(-c2nc(NCCc3ccccc3)nc3c(NCCc4ccccc4)cnn23)cc1` the figure was 88.8%; with `O=C(O)c1cc2cc(OCc3ccccc3)ccc2[nH]1`, 112%; with `O=[N+]([O-])c1ccc(Br)o1`, 74.8%. On to `O=C(O)c1ccc(-n2cc(/C=N/Nc3ccc(F)cc3)c(-c3cccc(C(F)(F)F)c3)n2)cc1`, for which the growth is 34.3%.

As for `Cn1c2ccccc2c2c3c(c4c5ccccc5[nH]c4c21)C(=O)N(N)C3=O`, the growth is 81.8%. On to `COc1nc2ccc(C)cc2cc1-c1nc2c(cnn2-c2ccc(Br)cc2)c(=O)[nH]1`, for which the growth was 23.7%. Consider `N#Cc1c(-c2ccccc2)cc(-c2ccccc2)n(CC(=O)NO)c1=O`, for which the growth is -56.3% (active). As to `CCN(CC)CCCCCCCCNc1c2ccc(Cl)cc2nc2ccc(OC)cc12`, the growth was -53.2% (active).

With `CC1CCC(C(C)(C)[N+](C)(C)C)CC1` (stereo not given), the growth is 104%.

As for `CC1C2CCC(C2)C1COCCOCCO` (stereo not given), the growth was 108%. Take `O=C1/C(=C/c2ccc(F)c(F)c2)CN(C(=O)C(Cl)Cl)C/C1=C\c1ccc(F)c(F)c1`: the growth was -47.1% (active). Consider `Cc1ccc2oc(=O)cc(C3C(C#N)=C(N)Oc4c3ccc3ccccc43)c2c1` (stereo not given), for which the growth was 53.1%. The value for `O=C(Cn1cc(CSc2nc3ccccc3o2)nn1)Nc1ccc(F)cc1F` was 102%. With `Cc1cc(I)nc2ccccc12` the figure was 88.8%; with `COc1cc(OC)c2sc(-c3ccc(-n4cncc4-c4cc(OC)c(OC)c(OC)c4)cc3)nc2c1`, 30.3%. Turning to `C[N+]1=C(/C=C/c2ccc(O)c3ncccc23)C(C)(C)c2ccccc21`, the growth was 32.5%.
